From ChEMBL document CHEMBL4513216, “Probing the Open Global Health Chemical Diversity Library for Multistage-Active Starting Points for Next-Generation Antimalarials” (ACS Infect Dis, 2020)
The whole screen tested about 68,000 compounds, of which about 2,700 (4%) showed an effect of 50% or more. For the sample, strong results were picked, then their nearest neighbours and some compounds at random.

System: Plasmodium berghei
Assay: Screen against P. berghei liver stage (PbLuc), transformed with Luciferase, at 2uM
Format: functional, HepG2
Details: tested at 2 uM

| Compound | INHIBITION [%] |
| --- | --- |
| Cc1nc(-c2c(-c3ccccc3)ncn2CCCN2CCOCC2)c[nH]1 | 64.9 |
| CC(=O)N1CCC(c2cccc(-c3cccc(C(=O)O)c3)n2)CC1 | 23.7 |
| NCCCNS(=O)(=O)Cc1ccc(Br)cc1 | 5.28 |
| NC(=O)CC1CCN(C(=O)NCCc2ccc(Cl)s2)CC1 | 15.47 |
| Cc1cc(N2Cc3cnn(CCO)c3C2)nc(-c2ccccc2O)n1 | 53.55 |
| COc1cccc(C2(C(=O)NC3CCc4nccn4C3)CCCC2)c1 (stereo unspecified) | -5.74 |
| Cc1cccnc1CN1CCN(C(=O)CCn2ccc(=O)[nH]c2=O)CC1 | 35.88 |
| CC1(C)CNC(=O)CN(C(=O)Cc2ccccc2)C1 | 30.56 |
| Cn1ncc2c1CCCN(C(=O)C1CCC1)C2 | 7.46 |
| NC(=O)N1CC(OCc2cccc3ccccc23)C1 | 5.98 |
| O=C(N1CCCC1)N1CCCC2(CCN(c3ccsc3)C2=O)C1 (stereo unspecified) | 45.82 |
| O[C@@H]1C[C@@H](c2nc(-c3ccccc3)no2)N(C2CCOCC2)C1 | 16.47 |
| CN(C)c1ncccc1C(=O)N1CCCC1Cn1cccn1 (stereo unspecified) | 7.13 |
| O=C(c1ccc(F)c(F)c1)N1C[C@H]2CNC[C@H]2C1 | -9.69 |
| CS(=O)(=O)NCCNC(=O)NC1(c2ccc(Cl)cc2)CCC1 | 43.88 |
| N[C@@H]1CCN(Cc2ccccc2CS(=O)(=O)c2ccccc2)C[C@H]1O | 83.98 |
| Cc1nc(C(C)C)sc1C(C)N(C)C(=O)c1ccc(=O)n(C)c1 (stereo unspecified) | -11.76 |
| CCNC(=O)N1CCC(NC(=O)NCCc2cc(F)cc(F)c2)C1 (stereo unspecified) | 24.82 |
| Cc1noc(C)c1CN1CC[C@H]2OCC[C@@H](C(=O)N3CCCO3)[C@@H]2C1 | -13.8 |
| Cc1ccc(CN2CC3(CCN(S(=O)(=O)c4ccccc4)C3)C2)o1 | 31.5 |
| CC1CCN(S(=O)(=O)N2CCC(Oc3cnccn3)CC2)CC1 | 52.82 |
| CSc1ccc(C(CC(=O)O)NC(=O)c2cc(C)on2)cc1 (stereo unspecified) | -70.44 |
| O=C1CCCC2=Nc3nonc3NC(c3ccc(Cl)cc3Cl)C12 (stereo unspecified) | -53.9 |
| COC[C@]12COC[C@H]1CN(C(=O)C1CC(F)(F)C1)C2 | -22.65 |

| Compound | INHIBITION [%] |
| --- | --- |
| FC(F)(F)Oc1ccc(-c2c[nH]c([C@@H]3COCCN3)n2)cc1 | 12.28 |
| CCCn1nccc1C(=O)N1CCN(C2CCc3ccccc3C2)CC1 (stereo unspecified) | 57.85 |
| CC1CN(C(=O)CN(Cc2ccco2)Cc2cccs2)CCO1 (stereo unspecified) | 26.78 |
| Cc1nc(CN2C(=O)CC[C@@H]3[C@H]2CCN3C(=O)c2ccccn2)cs1 | 3.46 |
| COCCN(Cc1nccs1)C(=O)c1cc(-c2ccc(C)o2)n[nH]1 | 52.98 |
| COCC(C)(O)CNC(=O)c1cc(-c2cc(OC)ccc2OC)nn1C (stereo unspecified) | 10.91 |
| O=C(C1CC=CC1)N1C[C@H]2CN(Cc3ccncc3)C(=O)[C@H]2C1 | 30.57 |
| COc1ccc(CN2CCO[C@@H]3C[C@@H](C(=O)NC(C)C)C[C@H]32)cc1 | 3.72 |
| CC(C)(C)c1cnc(CN2CCCC2Cn2cccn2)o1 (stereo unspecified) | -50.72 |
| CC(C)Cc1cc(NC(=O)c2ccc(=O)[nH]n2)n(C)n1 | -19.76 |
| CCN(c1ccc(C(=O)N2CCCC(C)C2)cc1)S(=O)(=O)CC (stereo unspecified) | -2.82 |
| COc1ccc(CN(C)C(=O)Cc2c(C)nn(C)c2C)cc1F | 51.31 |
| CN(Cc1cccc(F)c1)C(=O)CN1CCCCC1Cn1cncn1 (stereo unspecified) | 3.3 |
| Cn1ccnc1CNC1CCCN(Cc2noc(C3CC3)n2)C1 (stereo unspecified) | 50.32 |
| CN(C)CCN1C2(CCN(Cc3nccs3)C2)c2ccccc2S1(=O)=O (stereo unspecified) | 31.25 |
| Cn1c(CC2CCS(=O)(=O)C2)nnc1SCCOc1cccc(Cl)c1 (stereo unspecified) | 42.62 |
| COCCN1CCOCC2(CCN(c3cnccn3)CC2)C1 | 50.85 |
| Cc1cc(-c2ccc(C(C)N3CCCCC3)cc2)cnc1N (stereo unspecified) | 69.99 |
| COCCN1CCC2(CCN(C(=O)c3ccc(F)cc3)CC2)C1=O | 4.59 |
| NC(=O)CN1CC2(CCC1=O)CCN(Cc1cc(F)ccc1Cl)CC2 | 23.7 |
| CN(C)c1ncc(CNC(=O)Nc2ccc(C(F)(F)F)cc2)n1C | 47.59 |
| CCOCC(=O)N1C[C@@H]2COC[C@H](c3nc(C)no3)[C@@H]2C1 | 64.16 |
| Cn1ncc2c1C(COCC1CC1)CN(S(C)(=O)=O)C2 (stereo unspecified) | 51.72 |
| Cc1noc(C)c1CN1C[C@@H](OCc2ccccn2)[C@H]2OCCC[C@H]21 | -44.88 |

| Compound | INHIBITION [%] |
| --- | --- |
| O=C1NCC(C(=O)Nc2ncc(Cc3ccc(F)cc3)s2)N1 (stereo unspecified) | 21.39 |
| COc1cc(N2CCN(Cc3ccsc3)C(CCO)C2)nc(N)n1 (stereo unspecified) | 39.92 |
| Fc1ccc(-c2noc(C3COCCO3)n2)cc1F (stereo unspecified) | -29.82 |
| CC(C)c1nnc2n1CCN(C(=O)CN(C)Cc1ccccc1)C2 | -58.05 |
| CC(Cn1cccn1)NCc1nc(-c2cccc(Cl)c2)no1 (stereo unspecified) | 73.05 |
| CC(C)Oc1cc(N2CC[C@H](CO)[C@@H](O)C2)nc(N)n1 | -1.63 |
| CN1CCC(C(=O)N2CCCN(c3cccnn3)CC2)C1 (stereo unspecified) | 45.48 |
| CCN1CCN(C)C(=O)C12CCN(Cc1csc(C)n1)CC2 | -66.6 |
| Cn1c(CN2CCCCCC2)cc(=O)c(O)c1CN1CCCC1 | 29.19 |
| CCN(CC)C(=O)[C@@H]1C[C@@H](n2cc(-c3cccc(OC)c3)nn2)CN1 | 57.75 |
| CCNC(=O)[C@@H]1C[C@H](NC(=O)c2ccc(C)s2)CN1Cc1ccc(C)o1 | -12.44 |
| CC(Cn1cncn1)NC1CCN(Cc2cccc(O)c2)CC1 (stereo unspecified) | -6.77 |
| O=C(NCc1ccc(OCC2CC2)nc1)C1COc2ccccc2O1 (stereo unspecified) | 2.21 |
| O=C(CN1CCOC(CNc2cccnn2)C1)NCc1cccs1 (stereo unspecified) | -48.41 |
| CCO[C@@H]1CO[C@@]2(CCCN(S(=O)(=O)c3ccccc3)C2)C1 | 32.66 |
| CN(CCn1nc2ccccn2c1=O)CC(=O)N1CCCC1 | 17.19 |
| COCCN1CCN(c2nc(O)cc(Cc3ccccc3F)n2)CC1 | -35.66 |
| CC(C)(C)CCNc1nccc(-c2c[nH][nH]c2=O)n1 | 22.5 |
| Cc1ccc(-n2ncc(C(=O)N(C)C3CCN(C)CC3)c2N)cc1C | -11.1 |
| CN(Cc1cncnc1)[C@@H]1CN(C(=O)c2ccco2)[C@@H]2CCCO[C@H]12 | 8.17 |
| COCCc1noc(CN2C(=O)OC[C@@H]2C(C)C)n1 | -7.66 |
| CCC1CCCCN1C(=O)c1ccnc(N(C)C)c1 (stereo unspecified) | 16.84 |
| CC(C)(NCCCOc1ccc(C#N)cc1)c1nccs1 | 9.27 |
